# Hits are enriched below; roughly 0.61% of the tested compounds scored in any of these assays.
# TcdB GH inh: inhibitors of Clostridioides difficile toxin B glycohydrolase. P18177. TcdB glycohydrolase enzymatic assay, plate reader. inhibition, % at 9.99 µM. 350,000 compounds, 0.24% hits. AID 652162; in the data active = inhibition above about 10%
# Target sequence (P18177 whole entry, looked up): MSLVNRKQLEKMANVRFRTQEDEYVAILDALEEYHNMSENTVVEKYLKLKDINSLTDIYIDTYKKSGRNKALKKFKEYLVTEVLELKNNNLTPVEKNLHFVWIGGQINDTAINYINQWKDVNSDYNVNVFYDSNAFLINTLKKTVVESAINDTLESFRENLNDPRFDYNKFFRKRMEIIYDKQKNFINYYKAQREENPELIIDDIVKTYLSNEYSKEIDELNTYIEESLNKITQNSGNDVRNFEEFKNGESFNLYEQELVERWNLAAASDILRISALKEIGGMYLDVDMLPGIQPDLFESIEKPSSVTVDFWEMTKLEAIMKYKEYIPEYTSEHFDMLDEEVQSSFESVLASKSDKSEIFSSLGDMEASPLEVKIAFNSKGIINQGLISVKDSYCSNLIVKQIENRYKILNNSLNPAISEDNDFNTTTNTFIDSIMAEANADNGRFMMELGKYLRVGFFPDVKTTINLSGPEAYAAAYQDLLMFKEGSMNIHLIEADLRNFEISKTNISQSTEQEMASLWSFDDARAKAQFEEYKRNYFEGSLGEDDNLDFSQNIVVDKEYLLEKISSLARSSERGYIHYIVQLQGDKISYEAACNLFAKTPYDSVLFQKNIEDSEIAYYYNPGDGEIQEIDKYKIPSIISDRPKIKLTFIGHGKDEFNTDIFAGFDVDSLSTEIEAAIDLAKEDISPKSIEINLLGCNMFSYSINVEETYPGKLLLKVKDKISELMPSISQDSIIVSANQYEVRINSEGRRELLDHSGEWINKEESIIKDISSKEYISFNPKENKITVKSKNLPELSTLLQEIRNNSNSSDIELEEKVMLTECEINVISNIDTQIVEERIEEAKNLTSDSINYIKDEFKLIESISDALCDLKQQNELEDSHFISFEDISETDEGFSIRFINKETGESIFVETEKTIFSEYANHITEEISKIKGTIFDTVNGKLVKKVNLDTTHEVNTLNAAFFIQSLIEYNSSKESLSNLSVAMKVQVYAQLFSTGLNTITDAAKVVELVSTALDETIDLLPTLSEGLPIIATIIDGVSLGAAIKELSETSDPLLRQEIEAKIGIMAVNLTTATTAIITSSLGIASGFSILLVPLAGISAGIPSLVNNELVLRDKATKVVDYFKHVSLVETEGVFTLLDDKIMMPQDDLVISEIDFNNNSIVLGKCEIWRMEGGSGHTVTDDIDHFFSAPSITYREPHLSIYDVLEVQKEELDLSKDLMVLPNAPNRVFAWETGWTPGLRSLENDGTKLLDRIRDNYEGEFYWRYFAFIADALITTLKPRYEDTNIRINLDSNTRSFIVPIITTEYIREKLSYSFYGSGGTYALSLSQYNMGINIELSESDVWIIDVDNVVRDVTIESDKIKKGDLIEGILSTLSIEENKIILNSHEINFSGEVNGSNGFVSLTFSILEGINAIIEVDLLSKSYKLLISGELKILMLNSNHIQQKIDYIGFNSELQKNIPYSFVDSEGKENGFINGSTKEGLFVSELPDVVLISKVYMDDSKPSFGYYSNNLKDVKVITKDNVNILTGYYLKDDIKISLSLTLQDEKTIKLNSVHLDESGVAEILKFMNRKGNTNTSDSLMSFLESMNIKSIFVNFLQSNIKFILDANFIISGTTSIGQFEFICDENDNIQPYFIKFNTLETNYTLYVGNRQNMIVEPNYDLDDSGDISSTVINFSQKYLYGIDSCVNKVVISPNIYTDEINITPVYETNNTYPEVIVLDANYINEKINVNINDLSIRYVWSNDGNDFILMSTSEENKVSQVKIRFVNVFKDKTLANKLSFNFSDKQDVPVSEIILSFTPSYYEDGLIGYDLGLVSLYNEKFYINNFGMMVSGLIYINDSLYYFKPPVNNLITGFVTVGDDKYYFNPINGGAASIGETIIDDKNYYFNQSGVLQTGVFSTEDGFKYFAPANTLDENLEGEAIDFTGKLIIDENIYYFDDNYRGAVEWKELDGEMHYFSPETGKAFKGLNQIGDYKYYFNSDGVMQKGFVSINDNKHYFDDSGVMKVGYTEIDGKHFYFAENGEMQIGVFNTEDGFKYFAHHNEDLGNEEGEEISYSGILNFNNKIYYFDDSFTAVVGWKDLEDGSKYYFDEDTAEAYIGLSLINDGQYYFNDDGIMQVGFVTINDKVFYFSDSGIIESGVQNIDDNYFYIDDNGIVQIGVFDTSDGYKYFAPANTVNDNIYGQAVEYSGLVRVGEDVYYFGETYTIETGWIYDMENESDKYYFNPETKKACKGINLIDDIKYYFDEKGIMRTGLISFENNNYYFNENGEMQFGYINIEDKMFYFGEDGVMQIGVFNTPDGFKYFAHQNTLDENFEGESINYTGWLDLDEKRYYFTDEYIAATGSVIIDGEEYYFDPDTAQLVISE
# Mtb BioA inh: blocks M. tuberculosis BioA enzyme activity; purified M. tuberculosis BioA enzyme, plate reader; inhibition, % at 9.99 µM; 360,000 compounds, 0.096% hits; in the data active = inhibition above about 40%; inconclusive = no clear call, values can overlap the other calls
# Vc quorum ag: quorum light induction in luxS cqsA deficient V. cholerae | V. cholerae BH1578 lux reporter, luminescence, 6 h | activation, % at 18.7 µM | 350,000 compounds, 0.16% hits | AID 588436; in the data active = activation mostly above about 9.7%, no sharp cut-off; inconclusive = no clear call, values can overlap the other calls; inactive = mostly below about 3.7%
# Y pestis TopoI: inhibitors of Yersinia pestis topoisomerase I; Y. pestis Topo-I cleavage product accumulation, plate reader; 360,000 compounds, 0.064% hits; AID 504884; activity, % at 10 µM; in the data active = activity above about 50%, passing the limit was not always enough; inconclusive = no clear call, values can overlap the other calls
# FadD28 binding: blocks FadD28 binding to the bisubstrate probe. AID 588549. inhibition, % at 12.5 µM. 360,000 compounds, 0.22% hits. fluorescence polarization; in the data active = inhibition above about 8.5%, passing the limit was not always enough; inconclusive = no clear call, values can overlap the other calls
# * marks the source's active call; other numbers are inactive results; i = inactive; ? = inconclusive; / = no result given.
SMILES,TcdB GH inh,Mtb BioA inh,Vc quorum ag,Y pestis TopoI,FadD28 binding
O=c1c(OC2OC(CO)C(O)C(O)C2O)c(-c2ccc(O)c(O)c2)oc2cc(O)cc(O)c12 (stereo not given),14*,0,-5,0,-2
COc1cc(/C=C(\C#N)c2nc3ccc(C)cc3[nH]2)c([N+](=O)[O-])cc1OC,/,-1,0,7,4
Cc1cc2oc(=O)cc(CN(C)Cc3ccccc3)c2cc1C(C)C,1,/,i,64*,0
CCOC(=O)c1c(NC(=O)CCc2ccc(CC)o2)sc(C)c1C,0,2,i,57*,1
CCOC(=O)c1c(NS(=O)(=O)c2ccc(Br)cc2)sc2c1CCC2,/,3,/,-8,12*
COc1ccc(OCC(=O)NC2CCCCCCC2)cc1,-4,0,0,13,0
O=C(CSc1nc(O)cc(=O)n1-c1ccccc1)Nc1nc2ccccc2s1,1,-2,-1,-5,13*
CO[C@@H]1CN(C)C(=O)c2ccc(NC(C)=O)cc2OC[C@H](C)N(Cc2ccccc2F)C[C@H]1C,0,1,/,/,/
CC(=O)c1cccc(NC(=O)CCc2nnc3ccc(N4CCN(C)CC4)nn23)c1,1,-2,0,4,-1
O=c1c(C=NCCCn2ccnc2)c(-c2ccccc2)[nH]n1-c1nc2ccccc2s1,/,/,i,2,-4
CCC(=O)N1CC2(C1)CN(C(C)=O)[C@H](CO)c1[nH]c3cc(OC)ccc3c12,4,/,/,/,/
C[C@H](CO)N1C[C@H](C)[C@H](CN(C)C(=O)C2CC2)Oc2cc(C3=CCCCC3)ccc2S1(=O)=O,0,3,/,/,/
CN(C)Cc1c(O)c(Cl)cc2c3c(c(=O)oc12)CCCC3,/,3,/,6,2
C[C@H](CO)N1C[C@H](C)[C@H](CN(C)S(=O)(=O)c2ccccc2)Oc2ccc(NC(=O)Cn3cnnn3)cc2CC1=O,0,1,/,/,/
COc1ccc(Cc2c(N)nc(N)nc2N)cc1,/,-3,0,-5,0
CN(C)c1ccc(Cl)c(NC(N)=S)c1,27*,0,0,-6,-4
CSc1ccc(NC(=O)Nc2ccc(C(=O)NCC(=O)O)cc2)cc1,1,/,i,0,11*
[O-]/C(=C(\C(=S)Nc1ccc(SC(F)F)cc1)[n+]1cccc(CO)c1)c1ccc(Cl)s1,0,/,4,61*,-2
O=C(NN1C(=O)/C(=C/C=C/c2ccco2)SC1=S)c1ccncc1,-2,0,i,-11,30*
CNC(=O)N(O)C1N(/N=C/c2ccc(N(C)C)cc2)C(=S)SC1(C)C (stereo not given),10,-1,-1,0,0
CCCC(=O)Nc1ccc2c(c1)OC[C@H](C)N(CC1CCCC1)C[C@H](C)[C@@H](OC)CN(C)C2=O,30*,-3,/,/,/
CCCCNC(=O)COC(=O)c1ccc(NC(C)=O)cc1,1,-1,0,-11,-2
O=c1[nH]c(=O)n(C2CCCCCC2)c(O)c1C=NC1CCN(Cc2ccccc2)CC1,/,-2,38*,17,-2
COc1cccc(CNC(=O)CSc2nc3c(oc4ccccc43)c(=O)n2CC2CCCO2)c1 (stereo not given),1,-1,0,-6,-4
CCCC1=NN2C(=N)/C(=C\c3ccc(SCc4ccco4)o3)C(=O)N=C2S1,/,-5,-2,3,14*
SMILES,TcdB GH inh,Mtb BioA inh,Vc quorum ag,Y pestis TopoI,FadD28 binding
CCOC(=O)/C=c1/s/c(=C/c2ccc3cc(OC)ccc3c2)c(=O)n1CC(=O)NCC1CCCO1 (stereo not given),12*,/,i,3,-1
O=C(C1CCC1)N1CCc2cc(S(=O)(=O)N3CCN(c4ccccn4)CC3)ccc21,/,-1,3,55*,1
C=CCOc1ccc(/C=C2\SC(=S)N(C(C(=O)O)c3ccccc3)C2=O)cc1 (stereo not given),1,/,0,15,14*
COc1ccc(C)cc1NC(=O)c1ccc(NC(=O)CC2SC(N3CCCC3)=NC2=O)cc1 (stereo not given),/,-3,7.6*,-5,0
O=c1c(O[C@@H]2O[C@H](CO)C(O)C2O)c(-c2ccc(O)c(O)c2)oc2cc(O)cc(O)c12 (stereo not given in full),/,-1,i,-3,0
COc1ccc(NC(=O)N(C)C[C@H]2Oc3c(NC(=O)CCCCCC(=O)Nc4ccccc4N)cccc3C(=O)N([C@@H](C)CO)C[C@H]2C)cc1,-1,/,/,/,/
Nc1c(C(=O)c2ccccc2)sc2c1c(=O)[nH]c(=O)n2-c1ccccc1,/,-1,0,24,-3
CO[C@@H]1CN(C)C(=O)c2ccc(NC(=O)c3ccc(-c4ccccc4)cc3)cc2OC[C@@H](C)NC[C@H]1C,2,/,/,/,/
COc1ccc(C2=NN(c3ccc(C(=O)O)cc3)C(c3ccc(OC)c(OC)c3)C2)cc1 (stereo not given),0,/,0,4,37*
C/C=C/c1ccc2c(c1)O[C@H](CN(C)C(=O)Cc1ccccc1)[C@@H](C)CN([C@@H](C)CO)S2(=O)=O,0,2,/,/,/
O=C(NNC(=S)Nc1ccc(Br)cc1)c1ccc(N2CCOCC2)c([N+](=O)[O-])c1,/,1,0,0,4
Cc1cc(C)c(-c2noc(C(=O)OC(C)(C)C)c2C(=O)OC(C)(C)C)c(C)c1,/,-3,51*,34,2
CCN(CC)Cc1c[nH]c2c(C(=O)OC)cccc12,1,-3,17*,1,-2
C[C@H](CO)N1C[C@H](C)[C@H](CN(C)Cc2ccc(C(=O)O)cc2)Oc2ccc(NC(=O)Nc3ccc(F)cc3)cc2C1=O,0,-2,/,/,/
COc1cccc(NC(=O)CN(C)C(=O)c2cc3c(s2)CCCCC3)c1,1,0,i,28,13*
CCc1sc(/C=C(/C#N)C(N)=S)cc1[N+](=O)[O-],0,/,/,-19,18*
CO[C@@H]1CN(C)C(=O)c2cc(NC(=O)C3CC3)ccc2OC[C@H](C)N(C(=O)Cc2ccccn2)C[C@@H]1C,0,-5,/,/,/
Cc1c(C(=O)OCC(=O)N(CC(C)C)c2c(N)n(Cc3ccccc3)c(=O)[nH]c2=O)oc2ccccc12,5,-1,i,82*,-5
O=[N+]([O-])c1ccc(CNc2ccc(Cl)cc2)s1,0,5,0,-9,10*
CCC(=O)Nc1ccc2c(c1)OC[C@H](C)N(C(=O)C1CCC1)C[C@@H](C)[C@@H](OC)CN(C)C2=O,-1,0,/,/,/
NC(=O)[C@H]1[C@@H]2C(=O)O[C@@H](c3ccccc3)[C@@H](c3ccccc3)N2[C@@H](c2ccccc2OCCO)[C@]12C(=O)Nc1ccc(C#CC3(O)CCCCCC3)cc12,0,-1,/,/,/
CCOc1ccc(N2C(=O)NC(=O)/C(=C\c3cc(OC)c(OC)cc3[N+](=O)[O-])C2=O)cc1,/,-6,i,-8,-1
COC(=O)c1ccc(NC(=S)Nc2ccccc2)cc1,1,-3,-2,-2,2
COc1ccccc1C(=O)NCCC(=O)N1CC=C(c2ccccc2)CC1,2,20,i,132*,0
CC(=O)c1cc2c(cc1NC(=O)CN1CCCCCCC1)OCO2,/,-2,i,23,-3
CC(C)CNC(=O)COc1ncnc2ccccc12,/,/,1,-10,0

# Compound activity (PubChem BioAssay)
